Only some compounds are listed: those with a hit (about 2.4% of all), similar ones and a draw of the others.
CHRM1 PAM: positive allosteric modulators of human M1 muscarinic receptor; activation, % at 3 µM; 0.088% of 360,000 active; AID 588819; CHO-K1 hM1, Fluo-8 calcium fluorescence, ACh EC20; 0% = ACh EC20, 100% = maximal ACh; in the data active = activation above about 19%, passing the limit was not always enough
Target sequence (P11229 whole entry, looked up): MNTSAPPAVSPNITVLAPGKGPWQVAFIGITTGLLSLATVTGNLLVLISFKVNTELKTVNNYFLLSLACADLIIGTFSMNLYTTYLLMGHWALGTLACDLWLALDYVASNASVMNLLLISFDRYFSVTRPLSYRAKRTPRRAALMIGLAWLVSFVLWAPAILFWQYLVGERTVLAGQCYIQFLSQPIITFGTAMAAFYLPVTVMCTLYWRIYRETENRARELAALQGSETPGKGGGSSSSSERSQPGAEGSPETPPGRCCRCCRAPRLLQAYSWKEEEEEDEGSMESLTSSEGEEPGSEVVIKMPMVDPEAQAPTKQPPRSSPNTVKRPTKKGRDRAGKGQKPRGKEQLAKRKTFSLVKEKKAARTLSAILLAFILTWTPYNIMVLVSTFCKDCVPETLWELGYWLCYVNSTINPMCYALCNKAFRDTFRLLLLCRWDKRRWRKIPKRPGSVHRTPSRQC
M1 ag: human M1 muscarinic receptor agonism. P11229. CHO-K1 hM1, Fluo-8 calcium fluorescence, agonist mode; 0% DMSO, 100% acetylcholine EC100. activation, % at 3 µM. 0.33% of 360,000 active;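 active = activation above the run's mean compound activation plus 3 SD, cut at about 16% in these data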;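 note: peak over basal fluorescence ratio within a 140 s kinetic read after compound addition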
CHO-K1 Ca ag: M1 agonist counterscreen hit in parental CHO-K1 cells. Fluo-8 calcium fluorescence; scaled to maximal ATP response, vehicle zero. activation, % at 3 µM. 0.48% of 360,000 active. AID 602248; in the data active = activation above about 15%;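 note: untransfected CHO-K1 host cells lacking M1 receptor as counterscreen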
CHO-K1 Ca antag: counter-screen for M1 antagonists: effect in parental CHO-K1 cells; ATP-induced calcium, Fluo-8 fluorescence; inhibition, % at 3 µM; 0.6% of 360,000 active; AID 602250;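 active = inhibition above a per-plate cutoff, the plate's mean sample inhibition plus 3 SD, cut at about 24% in these data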;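 note: 0% = DMSO plus EC80 ATP and 100% = DMSO alone without ATP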
CHO-K1 Ca PAM: nonselective activator or artifact in parental CHO-K1 calcium assay | ATP EC20, Fluo-8 calcium fluorescence; 0% at ATP EC20, 100% at ATP max | activation, % at 3 µM | 0.02% of 360,000 active | AID 602247;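 active = activation above the run cutoff, the mean activation of all test compounds plus 3 SD, cut at about 40% in these data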;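 note: peak over basal fluorescence ratio in a 140 s read after ATP addition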
CHRM1 antagonist: human CHRM1 antagonism; P11229; CHO-K1 hM1, Fluo-8 calcium fluorescence, ACh EC80 antagonist; inhibition, % at 3 µM; 1.3% of 360,000 active; AID 588852;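 active = percent inhibition above its own plate's cutoff, namely the mean of that plate's compound wells plus 3 SD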;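 note: peak over basal fluorescence ratio during 140 s after agonist addition; 0% = ACh EC80 plus DMSO and 100% = DMSO alone without agonist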
Numbers without * were called inactive.

SMILES	CHRM1 PAM	M1 ag	CHO-K1 Ca ag	CHO-K1 Ca antag	CHO-K1 Ca PAM	CHRM1 antagonist
COCCCNC(=O)C[C@H]1C[C@H](C(=O)N(C(C)C)C(C)C)[C@@]2(C)c3[nH]c4cc(-c5ccco5)ccc4c3CCN2C1=O	3	-3	0	19	-10	1
CCc1c(C#N)c(SCCC(=O)Nc2cccc(OC)c2)nc2c1C(=O)CC(C)(C)C2	-11	-1	4	1	18	14
CC(C)Cn1c(N)c(C(=O)COC(=O)/C=C/c2ccccc2)c(=O)n(C)c1=O	-11	1	14	28*	-1	30*
CCc1ccc(NC(=O)Cn2cccc2)cc1	13	-8	0	6	1	-4
COc1ccccc1CN(C)C[C@H]1OCc2cnnn2CCCC(=O)N([C@@H](C)CO)C[C@@H]1C	-34	-11	1	-1	14	102*
Nc1c(C(=O)NCCN2CCOCC2)c2nc3ccccc3nc2n1-c1cccc(F)c1	0	-4	2	-5	15	6
COc1ccc(Nc2c3c(nc4ccccc24)CCC3)cc1	22	-8	1	-7	8	-20
Cc1ccccc1NC(=O)C[n+]1cc(-c2ccccc2)n2c1CCC2	-17	-2	5	16	-21	50*
CCC[C@@H](NS(=O)(=O)c1ccc(C)cc1)C(=O)Oc1ccc2c3c(c(=O)oc2c1)CCC3	-25	2	12	7	12	38*
CC(C)Cc1nc2oc3c(Cl)ncnc3c2c2c1CCCC2	3	-4	0	2	-3	1
COc1cc(/C=N/NC(=O)c2nc(-c3ccccc3)n(-c3ccccc3)n2)ccc1O	3	-6	1	-1	14	-2
CC[n+]1ccccc1/C=C1\Sc2ccc(C)cc2N1C	12	-10	0	-15	7	-10
CCOC(=O)N1CCN(c2c(NCc3ccccc3Cl)c(=O)c2=O)CC1	6	-4	0	-15	17	-14
COC(=O)c1cc(S(=O)(=O)NCc2cc(OC)c(OC)c(OC)c2)cn1C	5	0	1	-16	8	-4
CC(C)NS(=O)(=O)c1ccc(NC(=O)C(C)Oc2ccc(C(=O)c3ccccc3)cc2)cc1 (stereo not given)	-19	57*	44*	51*	-2	66*
C[N+]1(CCn2ccc3ccccc32)CCCCC1	-38	-16	0	-14	-6	42*
Cc1cnc(C)c(Nc2nc(C(N)Cc3ccc(Cl)cc3)cs2)n1 (stereo not given)	3	3	7	-3	22	5
O=c1[nH]c(-c2ccccc2)nc(CN2CCCCC2)c1O	29*	5	1	-15	16	-27
CC(C)CNC(=S)N1CCC(c2nc(-c3ccc(F)cc3)no2)CC1	-15	-4	12	15	-10	33*
COC(=O)c1nc2n(n1)C(c1ccc(OC)c(OC)c1)C(C(=O)OC1CCCCC1)=C(C)N2 (stereo not given)	-3	-1	0	28*	-8	14
CCc1ccc(CN2CCC(n3nccc3NC(=O)c3ccccc3Cl)CC2)cc1	6	28*	9	0	4	-16
COc1cc(C)ccc1S(=O)(=O)NC(=O)C1(C)CCN1C(=O)c1ccc(C2CCCCC2)cc1 (stereo not given)	13	-5	0	27*	-14	-23
CCCCNc1c(-c2ccc(OC)c(SC3CCCCC3)c2)nc2cc(C)ccn12	-15	-8	0	-4	-6	25
Fc1cccc(Cc2c(-c3ccco3)nc3ccc(Br)cn23)c1	5	-1	0	-21	22	-17
Cc1cc(N2CCCCCC2)nc(-c2ccccc2O)n1	-9	-5	0	-8	9	11
SMILES	CHRM1 PAM	M1 ag	CHO-K1 Ca ag	CHO-K1 Ca antag	CHO-K1 Ca PAM	CHRM1 antagonist
COC(=O)c1cc2ccsc2n1Cc1cc(=O)n2ccccc2n1	-37	-12	1	-3	-3	77*
CCN(CC(=O)Nc1ccc2c(c1)OCCO2)C(=O)/C=C/c1cccc(OC)c1OC	27*	17*	6	-11	20	-20
Cc1ccc(C2(C)NC(=O)N(CC(=O)N3CCc4ccccc43)C2=O)cc1 (stereo not given)	8	29*	20*	-17	11	-17
C[C@@H]1CN([C@H](C)CO)C(=O)CCCn2nncc2CO[C@@H]1CN(C)C(=O)Nc1ccnc(N2CCOCC2)c1	12	-4	1	-4	13	-26
O=C(CCN1CCN2CCCC2C1)N1c2ccccc2Sc2ccc(Cl)cc21 (stereo not given)	-29	-9	1	-8	4	83*
CN(C)CC/C=C1/c2cc(F)ccc2Sc2ccc(Cl)cc21	-27	-7	3	-2	15	99*
O=C(c1ccccc1)N1N=C(c2ccc(F)cc2)CC1(O)C(F)(F)F (stereo not given)	7	-6	-1	-14	-3	-6
COc1ccc(C2c3ccc4ccccc4c3Oc3ncn(Cc4ccco4)c(=N)c32)cc1OC (stereo not given)	-12	-8	0	26*	-14	9
O=C1NC(Cc2ccc(O)cc2)c2nc3cc(F)c(F)cc3c(=O)n2-c2cc3ccccc3cc21 (stereo not given)	-16	-3	1	35*	-10	25
CC(C)C[C@H]1CNC(=S)N1CC1CCN(CCC23CC4CC(CC(C4)C2)C3)CC1	-31	-10	1	-18	24	88*
CCN(c1ccccc1)S(=O)(=O)c1cc(C(=O)Nc2ccc(F)c(F)c2)ccc1F	-21	0	13	20	0	33*
CN(C)C(CNC(=O)CCS(=O)(=O)c1ccccc1)c1ccccc1 (stereo not given)	7	-9	1	-16	17	-7
CC(C)(C)c1nnc(N/N=C/c2cc(Br)ccc2O)n(N)c1=O	-17	4	11	15	-4	35*
O=C(O)c1cn(Cc2ccccn2)c(=O)c2ccccc12	13	-3	1	-12	24	-15
CCN1C(=O)c2ccccc2S(=O)(=O)c2ccc(C(=O)N3CCOCC3)cc21	9	-11	1	-3	15	-20
N#C/C(=N\Nc1ccc(Cl)cc1)C(=O)c1ccccc1	-2	7	7	31*	-3	15
Cc1cnc(C(=O)OCC(=O)NC(C)c2ccccc2)cn1 (stereo not given)	12	-4	0	-1	-10	-12
O=C(Nc1ccccc1)Nc1nc(-c2ccc(F)c(F)c2)cs1	-6	5	16*	20	-5	18
COc1ccc(CCC(=O)OCC(=O)Nc2sccc2C(N)=O)cc1OC	-12	2	15	26*	-15	24
O=C(CCc1nc(-c2ccc(Cl)cc2)no1)NC1CCCCC1	-2	1	17*	5	2	1
COc1ccc(NC(=O)CCN2CCN(S(=O)(=O)c3ccc(Cl)cc3)CC2)cc1	8	1	4	-35	33	-9
O=[N+]([O-])c1ccc(NC2CCN(Cc3ccccc3)CC2)c([N+](=O)[O-])c1	-31	-13	2	-10	15	10
Cc1nc(SCC(=O)Nc2ccccc2Cl)oc1C	3	-3	1	3	-13	-7
COc1ccc(C(=O)NNC(=O)c2ccc(C(C)(C)C)cc2)cc1	6	-8	4	10	7	-2
